Screening results from PubChem BioAssay.
Neddyl block: inhibitors of cullin neddylation, primary screen, biochemical, TR-FRET, uHTS, NAE and Ubc12. inhibition, % at 25 µM. NEDD8-conjugating enzyme Ubc12 (Homo sapiens) + NEDD8-activating enzyme E1 regulatory …. 360,000 tested, 0.58% active; in the data active = inhibition above about 36%
NPR1 activator: GC-A stimulated cGMP production enhancers – HEK293 GC-A cells, cGMP TR-FRET, EC30 ANP, primary screen; 370,000 tested, 0.14% active; AID 1671463, 2021; activation, % at 10 µM; 0% at EC30 ANP, 100% saturating ANP; Atrial natriuretic peptide receptor 1 (Homo sapiens), P16066; in the data active = activation above about 40%
NPR2 activator: human GC-B receptor activators, primary screen, HEK293 GC-B cells, cGMP TR-FRET, EC30 CNP; 0% at EC30 CNP, 100% saturating CNP; activation, % at 10 µM; 370,000 tested, 0.11% active; AID 1920062, 2024;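 active = activation at 10 µM reaching about 35% in either raw or pattern-adjusted values, limit read from the data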
NadD block: inhibitors of S. aureus NadD, primary screen, biochemical, colorimetric, uHTS. Nicotinate-nucleotide adenylyltransferase NadD (Staphylococcus aureus N315). purified NadD enzyme, colorimetric absorbance read-out. inhibition, % at 20 µM. 360,000 tested, 0.78% active; in the data active = inhibition above about 26%
NadD inh conf: inhibitors of S. aureus NadD, confirmation, biochemical, colorimetric, single concentration. shares compounds with NadD block. purified S. aureus NadD, colorimetric enzyme assay. inhibition, % at 20 µM. 2,000 tested, 13% active. AID 624309, 2012; in the data active = inhibition mostly above about 42%, no sharp cut-off; inactive = mostly below about 42%
Large screens that a line does not name were inactive (follow-up assays come after a bar, where shown). This is a sample that favours compounds with a hit; in the whole collection about 1.5% have one here.

Cc1nnc(SCc2cc(=O)oc3ccc4ccccc4c23)n1Cc1ccccc1	none
NC(=O)[C@H](Cc1cc2ccccc2s1)NC(=O)[C@@H]1CC2(CC(c3cccc(NC(=O)[C@@H]4CCC(=O)N4)c3)=NO2)CN1C(=O)/C=C/c1c(F)cccc1Cl (some centres not stated)	NadD block 34 (no result: NPR1 activator, NPR2 activator) | NadD inh conf inactive
CCOc1ccc(CCN2C(=O)C(=O)N([C@@H](CC(C)C)CN3CCC[C@H]3CN3C(=O)C(=O)NC[C@@H]3Cc3ccccc3)C[C@@H]2Cc2ccccc2)cc1	NadD block 34.1 | NadD inh conf inactive
Cc1cc2nc(-c3ccco3)c(Cc3ccccc3C(F)(F)F)n2c(C)c1Br	NadD block 42 | NadD inh conf inactive
C/C=C\C=C/C(=O)Nc1cccc(C2=NOC3(C2)C[C@@H](C(N)=O)N(C(=O)/C=C/CC)C3)c1 (some centres not stated)	none (no result: NPR1 activator, NPR2 activator)
Nc1nonc1-n1nnc(C(=O)N/N=C/c2ccc(OCc3ccccc3)cc2)c1CNc1ccccc1	NadD block 39 | NadD inh conf inactive
CCCCCC(=O)Nc1nc(C)c(-c2csc(Nc3cc(Cl)ccc3OC)n2)s1	NadD block 42 | NadD inh conf inactive
COC(=O)c1sc(-c2ccccc2)cc1NC(=O)C1CC1	none
N#Cc1nc(-c2ccccc2F)oc1NCCc1ccccc1	none (not shown: Neddyl block)
O=S1(=O)c2c(NCc3ccco3)cccc2Oc2ccccc2CN1Cc1cn(Cc2ccccc2C(F)(F)F)nn1	none (no result: Neddyl block, NadD block)
Cc1ccccc1N1CCN(S(=O)(=O)c2ccc3c(c2)n(C)c(=O)c(=O)n3C)CC1	none (no result: Neddyl block, NadD block)
O=C(COC(=O)/C=C/c1ccc(Br)o1)Nc1ccc2[nH]c(=O)[nH]c2c1	NadD block 29.1 | NadD inh conf inactive
C=CCN1CCc2nc(N)sc2CC1	NadD block 30 | NadD inh conf inactive
Cc1cc(C)nc(NC(=NCCc2c[nH]c3ccccc23)NC(=O)Nc2ccccc2)n1	none
O=C(CN1CCCc2ccccc21)NC(=O)NCc1ccco1	none
Nc1nc(SCc2ccc(Cl)cc2Cl)nc2nc3c(cc12)CCCC3	NadD block 36 | NadD inh conf inactive
O=c1c2c(-c3ccco3)csc2nc(SCc2cn3cccnc3n2)n1-c1ccccc1	NadD block 36 (not shown: Neddyl block) | NadD inh conf inactive
COc1ccccc1NS(=O)(=O)c1cc(NC(=O)Nc2cccc(C)c2)ccc1N1CCCCC1	NadD block 30 | NadD inh conf inactive
CCN(C(=O)C1CCN(c2ncccn2)CC1)c1ccccc1	none (no result: Neddyl block, NadD block)
COc1cccc(=O)c2c(C)n(-c3cc(C)cc(C)c3)c(C)c12	NadD block 35 | NadD inh conf inactive
Cc1cc(C)nc(NC(=NCCc2c[nH]c3ccccc23)NC(=O)Nc2ccc(Cl)c(Cl)c2)n1	NadD block 38.4 | NadD inh conf inactive
Cc1ccc(NC(=O)CC2Nc3ccccc3NC2=O)cc1Cl (configuration not stated)	NadD block 31 | NadD inh conf inactive
O=C1c2ccccc2NC(c2ccc(O)c(O)c2)N1c1ccccc1Cl (configuration not stated)	Neddyl block 50
CCOC(=O)NC[C@@]1(C(=O)OC)CC(=O)N(C)[C@@H]1c1ccccc1	none (no result: Neddyl block, NadD block)
Cc1ccc(Nc2nc3ccccc3nc2Nc2c(C)n(C)n(-c3ccccc3)c2=O)cc1	NadD block 35 | NadD inh conf inactive
O=C(CCl)Nc1ccc(C(=O)NCC2COc3ccccc3O2)cc1 (configuration not stated)	none (no result: Neddyl block, NadD block)
COc1cc(-c2nnc(SCC(=O)N3C(C)CCCC3C)o2)cc(OC)c1OC (configuration not stated)	none (no result: Neddyl block, NadD block)
COc1ccc(OC)c(CCNC(=O)c2ccc3c(=O)[nH]c4c(C(=O)NC(C)C)sc(=S)n4c3c2)c1	NadD block 32.8 | NadD inh conf inactive
Fc1cccc(Cn2ccc3ccc(-c4ccc5ccn(Cc6cccc(F)c6)c5c4)cc32)c1	none (no result: Neddyl block, NadD block)
Cc1ccc(/C=N/Nc2nncc(-c3ccccc3)n2)o1	none
O=C(CSc1nc2scc(-c3ccco3)c2c(=O)n1-c1ccccc1)NCC1CCCO1 (configuration not stated)	NadD block 30 | NadD inh conf inactive
Cc1ccc(C(=O)Nc2ccc(N3CCCC3)cc2)c(C)c1	NadD block 32 | NadD inh conf inactive
Cc1cc(C)nc(NC(=NCCc2c[nH]c3ccccc23)NC(=O)Nc2cccc([N+](=O)[O-])c2)n1	NadD block 49.2 | NadD inh conf inactive
O=c1oc2ccc3ccccc3c2cc1-c1nnc(-c2cccs2)o1	NadD block 50 (not shown: Neddyl block) | NadD inh conf inactive
Cc1ccc(-c2csc(N3CCN(c4cc5c(cc4Cl)nc(-c4ccncc4)n5CCN4CCCCC4)CC3)n2)cc1	NadD block 31 (not shown: Neddyl block) | NadD inh conf inactive
O=C(NNC(=S)NC(=O)c1cccs1)c1ccc(NC(=O)c2ccccc2)cc1	NadD block 31.6 | NadD inh conf inactive
COc1ccc(CC(=O)N2CCN(C(=O)c3ccc4nc(C)n(C5CCCC5)c4c3)CC2)cc1	none (no result: Neddyl block, NadD block)
COc1ccc(/C=C2\SC(=O)N(CCC(=O)Nc3ccc(S(=O)(=O)Nc4nccs4)cc3)C2=O)cc1	NadD block 75.6 | NadD inh conf 60.0
Cc1coc2c1C(=O)C(=O)c1c-2ccc2c(C)cccc12	NadD block 34 (no result: NPR1 activator, NPR2 activator)
Cc1nc2c(C(=O)NCCC(C)C)c[nH]n2c(=O)c1Cl	none
O=[N+]([O-])c1cc(CN2CCCC2)c2cccnc2c1O	NadD block 74 (no result: NPR1 activator, NPR2 activator)
CN(CCO)c1cccc2c1S(=O)(=O)N(Cc1cn(Cc3cccc(F)c3)nn1)Cc1ccccc1O2	none (no result: Neddyl block, NadD block)
Cc1ccc(-c2cc(C(=O)O)c3cc(Br)ccc3n2)o1	none
CC(=O)Nc1ccc(S(=O)(=O)NCC2CCN(C(=O)C(=O)c3cccs3)CC2)cc1	none (no result: Neddyl block, NadD block)
COc1ccc(C(=O)NC(=S)Nc2nc(-c3ccc(OC)c(Br)c3)cs2)cc1Br	NadD block 33.2 | NadD inh conf inactive
CC1(C)CC(=O)C(C=NCC2CCN(C(=O)Cc3ccccc3)CC2)=C(O)C1	NadD block 35.9 | NadD inh conf inactive
COc1cc([N+](=O)[O-])ccc1-c1ccc(/C=N\n2cnnc2)o1	none
